From PubChem BioAssay
Rv3671c inh: inhibitors of M. tuberculosis serine protease Rv3671c; inhibition, % at 5.96 µM; actives 0.048% (n = 320,000); AID 2606; in the data active = inhibition above about 38%;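 also: extracellular domain of Rv3671c used as enzyme; 0% = enzyme with DMSO and 100% = no enzyme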
FBA Mtb inh: inhibits M. tuberculosis FBA enzyme; actives 2.3% (n = 360,000); purified M. tuberculosis FBA, fluorescence read-out; P9WQA3; inhibition, % at 1 µM; AID 588726;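 also: 0% = vehicle and 100% = reference inhibitor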
Mtb UGM inh: blocks M. tuberculosis UGM enzyme | purified UGM, fluorescence polarization probe displacement | inhibition, % at 10 µM | actives 0.06% (n = 320,000); in the data active = inhibition above about 10%, passing the limit was not always enough
Target sequence (P9WIQ1 whole entry, looked up): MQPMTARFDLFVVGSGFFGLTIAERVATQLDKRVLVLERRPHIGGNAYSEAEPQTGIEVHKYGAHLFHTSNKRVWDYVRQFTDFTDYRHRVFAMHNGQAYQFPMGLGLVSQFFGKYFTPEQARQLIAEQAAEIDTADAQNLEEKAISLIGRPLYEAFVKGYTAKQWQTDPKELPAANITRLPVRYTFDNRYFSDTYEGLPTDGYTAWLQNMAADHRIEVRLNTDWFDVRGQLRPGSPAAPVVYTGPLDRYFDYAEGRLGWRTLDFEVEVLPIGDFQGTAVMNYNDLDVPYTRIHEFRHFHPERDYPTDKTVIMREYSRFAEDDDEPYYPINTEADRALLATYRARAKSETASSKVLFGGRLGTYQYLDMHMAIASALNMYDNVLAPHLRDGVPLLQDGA
GDH-TPI counter-1: counter-screen for M. tuberculosis FBA inhibitors: GDH-TPI coupled enzymes | GDH-TPI coupled enzyme counterscreen, NADH absorbance | inhibition, % at 4.8 µM | actives 1.2% (n = 360,000); in the data active = inhibition above about 30%;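 also: 0% = DMSO wells and 100% = wells lacking the enzyme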
Mtb FBA inh conf: Mtb FBA inhibition, confirmed. shares compounds with FBA Mtb inh. purified M. tuberculosis FBA, fluorescence read-out. inhibition, % at 1 µM. actives 78% (n = 5,600). AID 651616;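 also: 0% = vehicle wells and 100% = reference inhibitor wells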
GDH-TPI counter-2: counter-screen for M. tuberculosis FBA inhibitors: GDH-TPI coupled enzyme inhibition; shares compounds with FBA Mtb inh; GDH-TPI coupled enzyme counterscreen, fluorescence; inhibition, % at 1 µM; actives 81% (n = 5,600); AID 652141; in the data active = inhibition above about 10%
The depositor's hits bear a star; x = no result given; + = active, no number. The list is not random: actives were taken first. Their share in the collection is about 3.5%. Rule as the data show it, unless noted: active = inhibition above about 27%; inactive = the rest.

SMILES	Rv3671c inh	FBA Mtb inh	Mtb UGM inh	GDH-TPI counter-1	Mtb FBA inh conf	GDH-TPI counter-2
CC1(C)Cc2c(cnn2-c2ccccc2)-c2c1c1ccccc1n2CC(O)CBr (configuration not stated)	6	31*	0	0	163*	107*
C#CCn1c(O)c(N=NC(=O)CNC(=O)/C=C/c2ccccc2)c2ccccc21	-8	-7	-1	14	x	x
CC(=O)Nc1cc(-c2ccc(F)cc2)cn2c(-c3ccc(F)cc3)cnc12	x	6	x	4	x	x
N#Cc1c(-c2ccccc2F)cc(-c2cccnc2)nc1N	1	110*	0	11	-3	-4
O=C(COc1ccc2ccc(=O)oc2c1)NC1CCCC1	-7	18	-1	11	x	x
O=C(Nc1cccc(-c2cn3ccccc3n2)c1)C1CC1	-2	36*	-2	14	112*	88*
CCN(C(=O)COC(=O)C1CCC(C(C)(C)C)CC1)c1c(N)n(Cc2ccccc2)c(=O)[nH]c1=O (configuration not stated)	x	6	x	5	x	x
Cc1cccn2c(=O)c3cc(C(=O)NCCCN4CCCC4=O)n(C)c3nc12	-13	108*	0	25	1	-6
Cc1cccc2c(N)c3c(nc12)N(C)CC3	-4	31*	1	-4	77*	45*
COc1cc(-c2nc3cccc(C)n3c2NCC2CCCO2)ccc1O (configuration not stated)	4	29*	-2	-10	+	+
CC1(C)CCCC2(C)C(OCCO)=CC(=O)C=C12 (configuration not stated)	x	-2	x	5	x	x
CCCc1ccc(-c2cc(C(=O)Nc3ccc([N+](=O)[O-])cn3)c3ccccc3n2)cc1	-9	5	-6	29	x	x
CCNC(=O)C1CCCN(C(=O)c2ccc(C#N)cc2)CC1 (configuration not stated)	x	-1	x	-3	x	x
Cc1c(OCC(=O)NCCN2CCOCC2)ccc2c3c(c(=O)oc12)CCC3	-2	15	-1	9	x	x
CC(=O)c1ccc(OCc2cc(C(=O)N3CC4C[C@@H]5CC3C[C@H](C4)C5)no2)cc1	-12	-2	0	0	x	x
O=S1(=O)CCN2C=Nc3sc4c(c3C2=N1)CCCC4	9	-3	-4	4	x	x
Cc1ccc(C(O)c2ncc(-c3ccc4ccccc4c3)[nH]2)cc1 (configuration not stated)	x	25	x	-6	x	x
Cc1nc2nc(Cc3ccccc3)nn2c(C)c1Cl	-4	1	-1	9	x	x
Cn1cc(-c2ccc(Cl)cc2)cc(C#N)c1=O	-3	56*	1	5	23	17*
Cc1c(C)c2ccc(OCC(=O)NC(Cc3ccc(Cl)cc3)C(=O)O)cc2oc1=O (configuration not stated)	-2	96*	-1	7	116*	79*
Cc1cc(OC(C)C(=O)NCCCn2ccnc2)c2c(C)cc(=O)oc2c1 (configuration not stated)	-5	96*	-1	0	+	+
COc1ccc2[nH]c3c(c2c1)CCNC3=O	9	88*	-3	2	44*	36*
CC(C)(C)NC(=O)C[C@H]1C[C@H](C(=O)N2CCOCC2)[C@@]2(C)c3[nH]c4cc(-c5ccco5)ccc4c3CCN2C1=O	x	31*	x	5	50*	45*
COCCCNc1nc2ccccc2nc1NS(=O)(=O)c1ccc(OC)cc1	0	30*	4	25	71*	65*
c1ccc2c(c1)oc1c(-c3cccc4nccn34)cccc12	x	90*	x	19	50*	44*
NC(=S)N/N=C/c1ccc2cccc(OCc3ccccc3)c2n1	-46	40*	-3	17	47*	37*
CC1CCN(C(=O)CCNS(=O)(=O)c2ccc(Br)cc2)CC1	-2	-2	-4	3	x	x
